Reference: PubChem BioAssay AID1159580 (chemical genetic matrix, 2015)
Among all 5,500 compounds or so, about 2,000 (36%) were called active. Another 18% or so got no clear call; they are omitted. Rule as the data show it: active = normalized growth mostly below about 0.91 (no sharp cut-off); inconclusive = no clear call, values can overlap the other calls; inactive = mostly above about 0.92. The list shows a part of the results.

Experiment: chemical genetic growth profiling, strain panel (AID 1159580);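 also: tested at 20 µM; growth read once vehicle control cultures reached saturation at 30 °C; 1 = growth at the plate median or of vehicle wells; lower values mean less growth of the strain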
Conditions: S. cerevisiae deletion strains, growth OD
[1] = locus YAL013W, strain DEP1, active compounds read low
[2] = locus YBR229C, strain ROT2, active compounds read low
[3] = locus YDL101C, strain DUN1, active compounds read low
[4] = locus YDR150W, strain NUM1, active compounds read low
[5] = locus YEL061C, strain CIN8, active compounds read low
[6] = locus YGR078C, strain PAC10, active compounds read low
[7] = locus YGR229C, strain SMI1, active compounds read low
[8] = locus YHR030C, strain SLT2, active compounds read low
[9] = locus YHR087W, strain rtc3, active compounds read low
[10] = locus YJR043C, strain POL32, active compounds read low
[11] = locus YJR075W, strain HOC1, active compounds read low
[12] = locus YKL190W, strain CNB1, active compounds read low
[13] = locus YLR039C, strain RIC1, active compounds read low
[14] = locus YLR058C, strain SHM2 (second series), active compounds read low
[15] = locus YLR085C, strain ARP6, active compounds read low
[16] = locus YLR262C, strain YPT6, active compounds read low
[17] = locus YML094W, strain GIM5, active compounds read low
[18] = locus YMR219W, strain ESC1, active compounds read low
[19] = locus YMR263W, strain SAP30, active compounds read low
[20] = locus YMR307W, strain GAS1, active compounds read low
[21] = locus YNL153C, strain GIM3, active compounds read low
[22] = locus YNL298W, strain CLA4 (second series), active compounds read low
[23] = locus YNL322C, strain KRE1, active compounds read low
[24] = locus YNR030W, strain Alg12, active compounds read low
[25] = locus YOL006C, strain TOP1, active compounds read low
[26] = locus YPL055C, strain LGE1, active compounds read low
[27] = locus YPL241C, strain CIN2, active compounds read low
[28] = locus YPR135W, strain CTF4, active compounds read low
[29] = locus YCL061C, strain MRC1, active compounds read low
[30] = locus YJL187C, strain SWE1, active compounds read low

Measured: normalized growth

Cc1c(S(=O)(=O)c2ccc(Cl)cc2)csc1S(=O)(=O)N/N=C\c1c(Cl)cccc1Cl
inactive: [1] 1 | [2] 1.01 | [3] 1.02 | locus YDL134C, strain PPH21, active compounds read low 0.996 | [4] 0.948 | [5] 0.991 | [6] 1.01 | [7] 1 | [8] 1.02 | [9] 0.998 | [10] 1.01 | [11] 1.03 | [12] 1 | [13] 1 | [14] 1.01 | [15] 1.04 | [16] 1 | [17] 0.988 | [18] 1.01 | [19] 0.984 | [20] 1.04 | [21] 1 | [22] 1.03 | [23] 1 | [24] 1.01 | [25] 1.03 | [26] 0.886 | [27] 0.993 | [28] 1

Cc1cscc1S(=O)(=O)c1ccc(Cl)cc1
inactive: [1] 0.991 | [2] 0.969 | [29] 0.97 | [3] 0.966 | [4] 0.929 | [5] 0.98 | [6] 0.958 | [7] 0.981 | [8] 0.821 | [9] 0.974 | [30] 1 | [10] 0.958 | [11] 0.922 | [12] 0.991 | [13] 0.819 | [14] 0.975 | [15] 0.967 | [16] 0.833 | [17] 0.969 | [18] 0.978 | [19] 0.953 | [20] 0.855 | locus YNL128W, strain TEP1, active compounds read low 0.994 | [21] 0.945 | [22] 0.961 | [23] 0.975 | [24] 0.95 | [25] 0.904 | [26] 0.898 | [27] 0.953 | [28] 0.765

Cc1c(S(=O)(=O)c2ccc(Cl)cc2)csc1C(=O)NNc1cccc(Cl)c1
active: locus YER123W, strain YCK3, active compounds read low 0.574 | locus YFR019W, strain FAB1, active compounds read low 0.653 | locus YLR113W, strain HOG1, active compounds read low 0.675 | locus YPL256C, strain CLN2, active compounds read low 0.733
inactive: locus YAR019C, strain CDC15, active compounds read low 0.964 | locus YBL105C, strain PKC1, active compounds read low 0.958 | locus YBR135W, strain CKS1, active compounds read low 0.96 | locus YBR136W, strain MEC1, active compounds read low 0.962 | locus YBR160W, strain CDC28, active compounds read low 0.957 | locus YDL017W, strain CDC7, active compounds read low 0.967 | locus YDL028C, strain MPS1, active compounds read low 0.97 | [3] 0.978 | locus YDL108W, strain KIN28, active compounds read low 0.973 | locus YDL132W, strain cdc53, active compounds read low 0.954 | locus YDL214C, strain PRR2, active compounds read low 0.826 | locus YDR052C, strain DBF4, active compounds read low 0.953 | locus YDR054C, strain cdc34, active compounds read low 0.947 | locus YDR226W, strain ADK1, active compounds read low 0.959 | locus YDR477W, strain SNF1, active compounds read low 0.769 | locus YER133W, strain GLC7, active compounds read low 0.864 | locus YFL009W, strain cdc4, active compounds read low 0.962 | locus YFL029C, strain CAK1, active compounds read low 0.959 | locus YFR003C, strain YPI1, active compounds read low 0.967 | locus YFR028C, strain CDC14, active compounds read low 0.948 | locus YGR040W, strain KSS1, active compounds read low 0.811 | locus YGR052W, strain FMP48, active compounds read low 0.71 | locus YGR092W, strain DBF2, active compounds read low 0.783 | [8] 0.884 | locus YHR079C, strain IRE1, active compounds read low 1.01 | locus YHR082C, strain KSP1, active compounds read low 0.958 | locus YHR205W, strain SCH9, active compounds read low 0.907 | locus YIL147C, strain SLN1, active compounds read low 0.972 | locus YJL095W, strain BCK1, active compounds read low 0.679 | locus YJL128C, strain PBS2, active compounds read low 0.968 | locus YJL157C, strain FAR1, active compounds read low 0.886 | locus YJR016C, strain ILV3, active compounds read low 0.968 | locus YJR066W, strain TOR1 (second series), active compounds read low 0.684 | locus YJR066W, strain TOR1, active compounds read low 0.872 | locus YKL048C, strain ELM1, active compounds read low 0.947 | locus YKL067W, strain YNK1, active compounds read low 0.879 | locus YKL101W, strain HSL1, active compounds read low 0.948 | locus YKL193C, strain SDS22, active compounds read low 0.963 | locus YKL203C, strain TOR2, active compounds read low 0.954 | locus YLR133W, strain CKI1, active compounds read low 0.81 | locus YLR403W, strain SFP1, active compounds read low 0.877 | locus YML070W, strain DAK1, active compounds read low 0.823 | locus YMR001C, strain CDC5, active compounds read low 0.961 | locus YMR205C, strain PFK2 (second series), active compounds read low 0.91 | locus YMR277W, strain FCP1, active compounds read low 0.96 | locus YNL006W, strain LST8, active compounds read low 0.963 | locus YNL020C, strain ARK1, active compounds read low 0.941 | locus YNL161W, strain CBK1, active compounds read low 0.955 | locus YNL183C, strain NPR1, active compounds read low 0.911 | locus YNL207W, strain RIO2, active compounds read low 0.969 | locus YNL222W, strain SSU72, active compounds read low 0.961 | locus YNL307C, strain MCK1 (second series), active compounds read low 0.743 | locus YOL078W, strain AVO1, active compounds read low 0.965 | locus YOL136C, strain PFK27, active compounds read low 0.889 | locus YOR119C, strain RIO1, active compounds read low 0.905 | locus YOR231W, strain MKK1, active compounds read low 0.942 | locus YOR329C, strain SCD5, active compounds read low 0.969 | locus YPL031C, strain PHO85, active compounds read low 0.852 | locus YPL153C, strain RAD53, active compounds read low 0.857 | locus YPL204W, strain HRR25, active compounds read low 0.897 | locus YPL209C, strain IPL1, active compounds read low 0.955 | locus YPR025C, strain CCL1, active compounds read low 0.962 | locus YPR106W, strain ISR1, active compounds read low 0.971 | locus YPR111W, strain DBF20, active compounds read low 0.952 | strain NNK1, active compounds read low 0.966 | strain TSCII, active compounds read low 0.957

Cc1c(S(=O)(=O)c2ccc(Cl)cc2)csc1C(=O)Nc1ccc(N2CCOCC2)c(Cl)c1
active: [11] 1.15 [resistant]
inactive: [1] 0.992 | [2] 1.03 | [29] 1.05 | [3] 1.06 | [4] 1.05 | [5] 1.03 | [6] 1.07 | [8] 1.06 | [9] 0.999 | [30] 1.03 | [10] 1.03 | [12] 0.982 | [13] 0.992 | [14] 0.989 | [15] 0.947 | [16] 1.12 | [17] 0.988 | [18] 1 | [19] 1.03 | [20] 1.03 | [21] 1.06 | [22] 0.999 | [23] 0.991 | [24] 0.995 | [25] 1.03 | [26] 1.05 | [27] 0.984 | [28] 1.13
